Compounds with a hit are over-represented: about 12% of the library has one in this group of screens.
JMJD2A Tudor inh – qHTS Assay for Inhibitors of JMJD2A-Tudor Domain. 390,000 compounds, 4.4% hits. Lysine-specific demethylase 4A (Homo sapiens), O75164. Potency, µM (top dose mostly 114 µM), without a hit: top-dose activity change, negative = inhibition, hits mostly inhibitors. AlphaScreen JMJD2A-Tudor / H3K4me3 peptide binding; also: % is scaled to controls: 0 for no effect and ±100 for the full control effect; nearly all actives have a fitted effect of over 50% in size
HP1b chromo inh – HTS for Inhibitors of HP1-beta Chromodomain Interactions with Methylated Histone Tails; Chromobox protein homolog 1 (Homo sapiens), P83916; AlphaScreen HP1-beta / biotin-H3K9me3 peptide binding; Potency, µM (doses to about 114 µM), for inactives: top-dose activity change, negative = inhibition, hits mostly inhibitors; 390,000 compounds, 0.56% hits; also: nearly all actives have a fitted effect of over 70% in size
Target sequence (P83916 whole entry, looked up): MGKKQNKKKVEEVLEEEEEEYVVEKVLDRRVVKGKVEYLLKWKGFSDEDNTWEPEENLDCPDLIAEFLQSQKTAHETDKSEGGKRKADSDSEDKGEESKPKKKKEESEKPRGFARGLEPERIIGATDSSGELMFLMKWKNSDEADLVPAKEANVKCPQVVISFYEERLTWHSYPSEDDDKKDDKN
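HP1-beta protein (50 nM final) preincubated 30 min at room temperature with biotinylated H3(1-18)K9me3 peptide (50 nM) in PBS pH 7.4, 0.01% Tween-20, then compound added for 30 min. AlphaScreen streptavidin donor/nickel chelate acceptor beads (10 ug/mL final), 30 min dark, luminescence read.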
BAZ2B block – qHTS Assay for Inhibitors of BAZ2B; Bromodomain adjacent to zinc finger domain protein 2B (Homo sapiens), Q9UIF8; AlphaScreen BAZ2B-H3K14Ac peptide displacement; Potency, µM (titrated, usually from 114 µM), for inactives: at the top dose activity change, negative = inhibition, hits mostly inhibitors; 360,000 compounds, 4.4% hits; also: % is scaled to controls: 0 for no effect and ±100 for the full control effect; nearly all actives have a fitted effect of over 60% in size
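AlphaScreen displacement: compounds (up to 110uM) incubated 30 min at room temperature with a preformed 50 nM BAZ2B/50 nM biotinylated H3K14Ac peptide complex in PBS pH 7.4 with Tween-20. Donor and acceptor beads at 10 ug/mL final added, 20 min light-protected before reading.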
G9a block – qHTS Assay for Inhibitors of Histone Lysine Methyltransferase G9a. Histone-lysine N-methyltransferase EHMT2 (Homo sapiens), Q96KQ7. G9a H3K9 monomethylation, AlphaScreen, 2 h. Potency, µM (titrated, usually from 102 µM), for the others: top-dose activity, negative = inhibition, usual class: inhibitors. 350,000 compounds, 8.8% hits. AID 504332, 2011; also: % is scaled to controls: 0 for no effect and ±100 for the full control effect; nearly all actives have a fitted effect of over 75% in size
Target sequence (Q96KQ7 913-1193 limits assumed): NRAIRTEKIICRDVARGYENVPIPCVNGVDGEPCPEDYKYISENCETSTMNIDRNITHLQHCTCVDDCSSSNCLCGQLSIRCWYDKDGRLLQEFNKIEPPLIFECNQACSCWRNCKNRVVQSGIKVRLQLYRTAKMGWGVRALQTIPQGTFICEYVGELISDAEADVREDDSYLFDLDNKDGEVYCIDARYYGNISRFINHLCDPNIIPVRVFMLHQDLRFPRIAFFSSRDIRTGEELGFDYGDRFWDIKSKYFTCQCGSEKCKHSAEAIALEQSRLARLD
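Step 1: enzyme (final 20 nM) with compound, 15 min RT. Step 2: substrate peptide 500 nM and SAM 20 uM, 2 h RT. Step 3: anti-H3K9me1 antibody and AlphaScreen beads, 10 min, then plate read.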
TDP1 block – qHTS Assay for Inhibitors of Tyrosyl-DNA Phosphodiesterase (TDP1); Potency, µM (titrated, usually from 130 µM), for the others: at the top dose activity change, negative = inhibition, actives largely listed as inhibitors; recombinant TDP1, AlphaScreen DNA substrate cleavage; Tyrosyl-DNA phosphodiesterase 1 (Homo sapiens), Q9NUW8; AID 485290, 2010; 350,000 compounds, 0.28% hits; also: % is scaled to controls: 0 for no effect and ±100 for the full control effect; nearly all actives have a fitted effect of over 40% in size
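Steps: enzyme plus compound, 15 min RT; add biotin/phosphotyrosine-FITC oligonucleotide (15 nM final), react 5 min; add donor/acceptor beads (10 ug/ml final), 10 min; read AlphaScreen. Tdp1 at 1 nM final.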
Sfp inh – qHTS Assay for Inhibitors of Bacillus subtilis Sfp phosphopantetheinyl transferase (PPTase). Biochemical Sfp PPTase activity, qHTS. AID 1490, 2009. 310,000 compounds, 3.5% hits. Potency, µM, without a hit: largest response in the series, negative = inhibition, usual class: inhibitors;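 also: the enzyme is Sfp with the accession as filed and its product quenches rhodamine fluorescence; 0% = enzyme reaction without inhibitor and -100% = no enzyme wells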
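Fluorescence-quenching assay with 15 nM Sfp, 5 uM rhodamine-CoA and 12.5 uM BHQ-2-labelled ybbR peptide in pH 7.6 Hepes/MgCl2 buffer. Enzyme was pre-incubated with compound for 15 min at room temperature. Rate was taken from the 30-min fluorescence change (525/598 nm).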
Starred values were filed as active, the others as inactive; ? = inconclusive; / = no result given; [ ] = remark or other dose. Calls follow the shape of the dose curve; as a rule, active = well fitted curve in the direction sought with a large enough effect; inconclusive = small, poorly fitted or top-dose-only effect, or another doubt; inactive = no such curve, though single readings can be large; an effect the other way counts as inactive or inconclusive. Potency is read from the fitted curve at half-maximal effect.

SMILES	JMJD2A Tudor inh	HP1b chromo inh	BAZ2B block	G9a block	TDP1 block	Sfp inh
Cc1nnc(C)n1/N=C/C=C/c1ccccc1	-14.1%	5.8%	0.3%	3.4%	1.0%	19.6%
Nc1nonc1NC(=O)NN=C1CCCCC1	?	43.5%	-5.8%	-0.2%	-4.3%	35.5µM*
Cc1ccc(NC(=O)[C@@H](CC(C)C)NC(=O)[C@@H]2Cc3ccccc3CN2)cc1	-24.7%	48.7%	-19.4%	?	3.6%	10.7%
NC(=O)C1(N2CCCCC2)CCN(C(=O)Nc2ccc(C(F)(F)F)cc2)CC1	-31.9%	-6.8%	0.5%	10.8%[59 µM]	3.7%	/
Cc1cc(C)c(C)c(S(=O)(=O)Nc2ccc3cn[nH]c3c2)c1C	-14.8%	42.3%	-1.7%	9.7%[12.7 µM]	0.4%	/
COc1ccc(N2CCN(C(CNC(=O)C(=O)NCCCn3ccnc3)c3cccnc3)CC2)cc1 (stereo unspecified)	44.7µM*	14.8%	/	?	8.1%	5.4%
COc1cccc(C2C(C(=O)c3ccco3)=C(O)C(=O)N2CCN(C)C)c1OC (stereo unspecified)	-17.4%	9.8%	4.8%	?	-5.6%	7.5%
C=CCN(CC=C)C(=S)NC(=O)c1ccc(-c2ccccc2)cc1	?	-0.1%	6.31µM*	-0.8%	8.8%	?
O=C(Nc1cccc(Cl)c1)Nc1csc([N+](=O)[O-])c1	?	-17.0%	?	2.5%[59 µM]	2.5%	-11.5%
Cc1ccc(CN2CCC(N3CC(C)OC(C)C3)CC2)cc1 (stereo unspecified)	22.4µM*	?	56.2µM*	12.6µM*	/	-23.5%
Cc1cc(C)c(OCCCCN2CCC(C)CC2)c(Br)c1	5.01µM*	?	?	-47.1%	-2.3%	-2.7%
Cc1cccc(C(=O)Nc2ccc(C(=O)OCc3cc(=O)n4c(C)csc4n3)cc2)c1	?	61.8%	79.4µM*	4.9%[59 µM]	-13.8%	/
Cc1cnc(C(=O)Nc2ccccc2-n2cccc2)cn1	?	5.3%	-10.9%	?	-7.8%	44.7µM*
O=C(Nc1ccc(-c2csc(-c3ccccc3)n2)cc1)c1ccccc1Cl	-13.5%	17.0%	-2.1%	16.9%	5.8%	-1.3%
O=C(NC1CCCC1)C1CCN(c2nccs2)CC1	-17.2%	7.6%	-3.4%	19.2%[59 µM]	3.6%[56.1 µM]	4.4%
CC(OC(=O)c1ccc(C#N)cc1)C(=O)Nc1ccc(Cl)cn1 (stereo unspecified)	1.4%	17.9%	10.1%	56.2µM*	9.6%	/
c1ccc(-c2ccc3c(c2)c2c4n3CCN=C4CCC2)cc1	56.2µM*	-22.7%	?	20µM*	9.9%	?
COc1ccc2nc(SCC(=O)C(C)(C)C)[nH]c2c1	-15.3%	19.0%	-10.9%	56.2µM*	/	39.8µM*
CC(C)Cc1nn2c(=O)cc(COC(=O)c3ccccc3NC(=O)C3CCCCC3)nc2s1	-10.9%	-9.0%	-2.1%	?	1.2%	/
CN(C(=O)COC(=O)c1ccccc1Nc1ccccc1)c1c(N)n(Cc2ccccc2)c(=O)[nH]c1=O	-19.7%	14.9%	-26.3%	14.1µM*	-5.3%	/
O=CN1Cc2ccccc2-c2ccccc2C1	-0.7%	28.3%	?	6.9%[59 µM]	/	22.6%
COc1ccc(-n2c(=O)c(-c3ccc(Cl)cc3)nc3cnc(N4CCOCC4)nc32)cc1	/	/	/	7.5%[12.7 µM]	/	9.4%
COc1cc(C2C(C#N)=C(N)Oc3c2oc(CO)cc3=O)ccc1OC(C)C (stereo unspecified)	15.8µM*	12.6%	-5.0%	?	5.1%	-28.7%
O=C(N/N=C/C(Br)=C\c1ccccc1)c1n[nH]c2c1CCC2	-23.1%	5.8%	-4.1%	?	3.6%	28.2µM*
Cc1cccc(-c2sc(Nc3ccccc3)n[n+]2-c2ccc(F)cc2)c1	-31.7%	30.4%	-1.3%	35.5µM*	/	15.8%
